Bioassay records: PubChem, National Center for Advancing Translational Sciences (NCATS)
Hits are enriched below; roughly 2.9% of the tested compounds scored in any of these assays.
KDM5B inh: Primary screen for KDM5B Histone Demethylases FDH-coupled qHTS; 2.6% of 220,000 active; Lysine-specific demethylase 5B (Homo sapiens), Q9UGL1; KDM5B demethylase, FDH-coupled NADH fluorescence (FDH is formaldehyde dehydrogenase); Potency, µM (highest dose often 57.7 µM), most hits filed as inhibitors; note: nearly all actives have a fitted effect of over 70% in size
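Here, H3K4me3 peptide (12.5 µM in substrate mix) is demethylated by KDM5BΔAP, 200 nM final, after 10 min compound exposure. Formaldehyde product is coupled through FDH (0.25 U/mL in mix) to NADH fluorescence; 30-min ΔRFU feeds dose-response curves.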
SNCA expr inhib: Primary qHTS assay for inhibitors of alpha-synuclein gene (SNCA) expression. Potency, µM (series often up to 57.2 µM), usual class: inhibitors. AID 1671194, 2021. 0.17% of 140,000 active. HEK-293 SNCA-luciferase knock-in, luminescence, 24 h; note: nearly all actives have a fitted effect of over 45% in size
IP6K1 inh: Primary qHTS assay for small molecule inhibitors of Inositol hexaphosphate kinase 1 (IP6K1); Inositol hexakisphosphate kinase 1 (Homo sapiens), Q92551; IP6K1 kinase, ADP-Glo luminescence, 2 h; hits give low values; activity change, % (series mostly up to about 58 µM); 0.81% of 140,000 active; AID 1645851, 2021; in the data active = activity change below about -25%
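ADP-Glo luminescence measures ADP made by human IP6K1 during a 2 h RT reaction with ATP/IP6 (mix at 1.3 mM/130 uM); top library doses 57.5 and 19.1 uM final.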
HEK293 viab: GF-AFC viability counterscreen for inhibitors of alpha-synuclein gene (SNCA) expression. HEK-293-SNCA-luc viability, GF-AFC fluorescence, 24 h. Potency, µM (series often up to 57.1 µM), actives largely listed as cytotoxic. 0.12% of 150,000 active. AID 1671193, 2021; note: nearly all actives have a fitted effect of over 30% in size
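Cytotoxicity counterscreen: after 24 h compound treatment of genome-edited SNCA-luciferase HEK-293 cells, live-cell protease substrate GF-AFC read by fluorescence after 30 min; activity scaled between DMSO (0%) and medium-only (-100%), curves Hill-fitted.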
IP6K1 inh cnf: Confirmatory qHTS assay for small molecule inhibitors of Inositol hexaphosphate kinase 1 (IP6K1) | shares compounds with IP6K1 inh | recombinant IP6K1 kinase, ADP-Glo luminescence, 2 h | Potency, µM (doses to about 49 µM), hits mostly inhibitors | 13% of 1,200 active | AID 1645852, 2021; note: nearly all actives have a fitted effect of over 65% in size
Numbers stand for hits; i = inactive; ? = inconclusive; nt = no result given; ! = not confirmed by another sample; [ ] = dose if it differs, or a comment. Unless noted, calls come from the whole dose curve; as a rule, active = well fitted curve in the direction sought with a large enough effect; inconclusive = small, poorly fitted or top-dose-only effect, or another doubt; inactive = no such curve, though single readings can be large; an effect the other way counts as inactive or inconclusive.

SMILES | KDM5B inh | SNCA expr inhib | IP6K1 inh | HEK293 viab | IP6K1 inh cnf
Cc1ccccc1N1CCN(C2CCCN(C/C=C/c3ccc(F)cc3)C2)CC1 (centres undefined) | i | i | -27 | i | i
CC(C)CNC(=O)c1ccnc(-c2nnc3ccc(Nc4ccccc4)nn23)c1 | ? | i | -28 | i | ?
CCN(C(=O)CSc1nc(-c2ccccc2)no1)c1cccc(C)c1 | i | ? | -44 | ? | i
Cn1c2c(c3ccccc31)CN(C(=O)Nc1cccc(Br)c1)CC2 | ? | i | i | i | nt
CSCCNC(=O)C1CCN(c2nccc(Nc3ccccc3F)n2)CC1 | nt | i | i | i[12.5 µM] | nt
Cc1ccc(C(=O)Oc2cc(-c3ccc4c(c3)OCO4)cc(=O)c3c(C)oc(C)c23)cc1 | ? | ? | -54 | ? | ?
COc1ccc(-c2nc(CSCC(=O)N3CCN(c4cccc(C)c4C)CC3)c(C)o2)cc1OC | ? | i | -26.3 | ? | i
COc1ccc(-c2nccn3cc(C(=O)NCc4ccc(OC)c(OC)c4)nc23)cc1 | ? | ? | i | i | nt
O=C(Cn1cnnn1)N1CCc2ncnc(NC[C@H]3CCCO3)c2CC1 | i | i | i | i | nt
Cc1ccc(NS(=O)(=O)c2ccc3[nH]c4c(c3c2)CCCC4)cc1N(C)C | ? | ? | -26.6 | i | i
Cc1nn2c(c1-c1ccccc1OCc1ccccc1)N(Cc1cccnc1)CCC2 | i | i | i | i | nt
c1cnc2nc(C3CCNC3)[nH]c2c1 (centres undefined) | ? | i | i | i | nt
O=C(Nc1ccc(Cl)cc1)N1CCCN(c2ccc3nnc(-c4ccccc4)n3n2)CC1 | nt | nt | i | nt | nt
O=C1CCN(C(=O)c2cccs2)CCCC(C(=O)N2CCN(c3ccccn3)CC2)CCN1 (centres undefined) | ? | i | i | i | nt
CN1CCOC[C@H]2CCN(C(=O)c3ccco3)C[C@H]21 | i | i | i | i | nt
Cc1cccc(CC(=O)Nc2cccc(-c3nc4cccnc4s3)c2)c1 | ? | i | i | i | nt
CCCCN(CC)C(=O)Cn1c(=O)n(-c2ccc(OCC)cc2)c(=O)c2c3c(sc21)CCC3 | i | i | -33.4 | i | i
COCCN1CCCCCC(O)c2cc(C(=O)N3CCN(c4ccccc4)CC3)ccc21 (centres undefined) | i | ? | i | i | nt
COc1ccc(-c2nc(SCC(=O)Nc3cccc(C(C)=O)c3)n[nH]2)cc1 | i | i | -33 | i | ?
CN(C(=O)c1ccc2c(c1)NC(C)(COCC1CC1)CO2)c1ccccc1 (centres undefined) | i | i | i | i | nt
O=C1c2c(O)ccc(O)c2C(=O)c2c(NCCNCCO)ccc(NCCNCCO)c21 | nt | 1.21µM! | -39.2 | ? | ?
CC1(C)CC(NC(=O)CCNC(=O)N2CCN(C(=O)c3cc4ccccc4[nH]3)CC2)CC(C)(C)N1 | i | nt | nt | nt | nt
COc1ccc(OCC(=O)NCc2ccc3c(c2)CCN3C(=O)c2ccc(F)cc2)cc1 | ? | i | -36 | i | i
Brc1ccc(CN2CCC(c3nc4ccncc4[nH]3)C2)cc1 (centres undefined) | ? | i | -51.7! | i | ?
O=C1NC(=NC2CCCCC2)C2(CCN(CC3CC3)C2)N1c1cccnc1 (centres undefined) | i | ? | i | i | nt
SMILES | KDM5B inh | SNCA expr inhib | IP6K1 inh | HEK293 viab | IP6K1 inh cnf
Cc1ccccc1C(=O)Nc1cccc(-c2nc3cccnc3s2)c1 | ? | i | -29 | i | ?
O=C(NC1CC1)c1cc(-c2ccccc2F)cc2c1OCCN2Cc1cccnc1 | 32µM | i | -26 | ? | ?
COc1ccc(NC(=O)N2CCc3c(C(=O)NCCCN(C)C)cccc32)cc1 | i | ? | i | i | nt
CCN(CC)S(=O)(=O)c1ccc2c(c1)N(CC(=O)N1CCN(c3cccc(C(F)(F)F)c3)CC1)C(=O)CO2 | i | i | -25 | i | i
COc1cccc(OC(=O)CSc2nnc(-c3ccc4c(c3)OCO4)o2)c1 | ? | ? | -32 | i | ?
COc1cc2ncnc(Nc3cc(Br)c(O)c(Br)c3)c2cc1OC | nt | i | i | i | ?
CCS(=O)(=O)Nc1ccc(C)n(CC(=O)N2CCN(c3ccccc3)CC2)c1=O | i | i | i | i | nt
Cc1cc(C)c2oc(C(=O)Nc3ccc(S(=O)(=O)N4CCCCC4)cc3)cc(=O)c2c1 | i | ? | -26 | i | i
CCC(C)NC(=O)c1ccc(CN2C(=O)NC3(CCS(=O)(=O)CC3)C2=O)cc1 (centres undefined) | i | ? | i | i | nt
Cc1ccc(-c2nc(CSc3ccc4c(c3)OCCO4)co2)cc1 | i | nt | nt | nt | nt
Cn1nc(-c2ccccc2F)c2cc(C(=O)NCc3ccc(Cl)cc3)sc21 | ? | ? | -39 | ? | ?
CCOc1cccc(-c2nc3ccccc3c(=O)o2)c1 | i | i | -29.1 | i | ?
COC(=O)c1ccccc1NC(=O)c1sc2nc(C)cc(C)c2c1NC(=O)c1ccccc1OC | ? | i | -30 | i | i
c1cc(OCCN2CCCCC2)cc(-c2n[nH]c3ccc(-c4ncn[nH]4)cc23)c1 | nt | i | -47 | i | ?
CN(C)c1ccc(-c2ccnc(N[C@H]3CO[C@H]4[C@@H]3OC[C@H]4OC(=O)Nc3cccc(C#N)c3)n2)cc1 | i | i | i | i | nt
Cn1nnnc1SCCNCc1cc(Br)ccc1OCc1ccccc1Cl | i | ? | -41 | ? | i
O=C(O)CSc1cc(NS(=O)(=O)c2ccc(Br)cc2)c2ccccc2c1O | nt | nt | -75.6 | ? | ?
CN(C)c1cc(=O)c2ccnc(-c3cccc(CO)c3)c2o1 | i | i | -25 | i | i
CCc1ccc(C2c3c(-c4ccccc4)n[nH]c3C(=O)N2c2ccc(C(=O)O)cc2)cc1 (centres undefined) | i | ? | i | i | nt
Cc1ccc(NC(=O)Cn2ncn3c(cc4ccccc43)c2=O)cc1C | ? | i | -28 | i | i
CC(=O)c1ccc(OC(=O)c2ccccc2C)cc1 | i | nt | nt | nt | nt
Cc1ccc(CCNC(=O)CCn2nc(-c3ccc(Cl)cc3)ccc2=O)cc1 | ? | i | -28 | i | i
Cc1ccc(-c2n[nH]c3c2C(c2ccccc2Cl)N(c2ccc(C(=O)O)cc2)C3=O)cc1 (centres undefined) | i | ? | -28.6 | i | i
CCc1noc(-c2ccn3c(CNC(=O)c4ccc(C(C)(C)C)cc4)nnc3c2)n1 | ? | i | i | i | nt
Cc1ccccc1-c1noc(-c2nnn3c2COC(c2ccc(F)cc2)C3)n1 (centres undefined) | i | i | i | i | nt
SMILES | KDM5B inh | SNCA expr inhib | IP6K1 inh | HEK293 viab | IP6K1 inh cnf
CCOc1ccc(CNC(=O)C2CCCN(c3nn4cc(-c5ccc(OC)cc5)nc4s3)C2)cc1 (centres undefined) | i | i | -36.8 | i | ?
Cc1nn(-c2ccccc2)c(OC(=O)c2ccc(Br)cc2)c1S(=O)(=O)c1ccccc1 | ? | i | -32 | i | i
O=C(c1ccoc1)N1CCN(C(=O)N2CC3CC(C2)[C@H]2CCCC(=O)N2C3)CC1 (some centres undefined) | i | i | i | i | nt
COc1ccc(-c2nc3cc(C)ccc3cc2CN2CCC[C@@H]2CO)cc1OC | ? | i | i | i | nt
O=C(Nc1ccc(F)cc1F)c1nn(Cc2ccccc2)c(=O)c2ccccc12 | i | nt | nt | nt | nt
CC(C)Oc1ccc2c(NC(=O)C3CCOC3)nn(Cc3ccccc3)c2c1 (centres undefined) | i | i | i | i | nt
CCCC(=O)c1ccc(OC(=O)c2c(-c3ccccc3Cl)noc2C)cc1 | ? | i | -35 | i | i
CCS(=O)(=O)N1CCCCCCNC(=O)[C@@H]2C[C@@H](C(=O)N3CCN(c4ccccn4)CC3)C[C@@H]21 | ? | i | i | i | nt
